Experimental data reported in paper PMC5540273 (PLoS ONE, 2017).

Key:
[1] = test system: TYK2(JH1domain-catalytic)
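Also: kd values determined as follow-up on hits from a single-replicate KINOMEscan panel screen.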

`N#Cc1ccc(-c2cc(-c3c[nH]nc3-c3ccccn3)ccn2)cc1` [GW693028] was tested. Which Kd (TGFBR2) did it give?
Its Kd is 0.58 µM.

Which Kd (TNNI3K) does the source give for `c1ccc(-c2cc(-c3c[nH]nc3-c3ccccn3)ccn2)cc1` [GW576604] here?
The Kd was over 10 µM.

How did the Kd (TRPM6) turn out when `CCn1cnc2c(N)ncnc21` [GW345098] was run?
Its Kd is 0.24 µM.

With `O=C(NCCNc1ccnc(Nc2ccc(F)cc2)n1)c1cc2ccccc2s1` [GSK1379874] as the compound, how does the Kd (TXK) read?
Its Kd is over 10 µM.

How did the Kd (TXK) turn out when `CN(C1=C(c2ccccc2)C(=O)NC1=O)c1ccccc1` [SB-334860] was run?
Its Kd is over 10 µM.

With `Cc1ccc(NC(=O)c2ccnc(N3CCN(C)CC3)c2)cc1-c1ccc(C(=O)NCC2CC2)cc1` [GW775604] as the compound, how does the Kd [1] read?
The Kd was over 10 µM.

And the Kd (ULK2)?
Its Kd is over 10 µM.

How did the Kd (ULK2) turn out when `NS(=O)(=O)c1cccc(-c2ccc3nccc(-c4cccc(S(N)(=O)=O)c4)c3c2)c1` [GW867253] was run?
The Kd was over 10 µM.

`O=C1NC(=O)C(N2CCc3ccccc32)=C1c1cccc(Cl)c1` [SB-408010] was tested. Which Kd (WNK4) did it give?
The Kd was over 10 µM.
